# Source: PubChem BioAssay
# A number with no mark means an inactive call. The rule behind the calls is not given here.
# Target: Pantothenate synthetase (Mycobacterium tuberculosis (strain ATCC 25618 / H37Rv)) (UniProt P9WIL5)
# Assay: Recombinant Mtb pantothenate synthetase (PanC) inhibitors, coupled enzyme, confirmatory (AID 375);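 note: 0% = full reaction with vehicle and 100% = no enzyme background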
# Conditions: coupled enzyme assay; at 10 µM, hits give high values
# Chain of Pantothenate synthetase (Mycobacterium tuberculosis (strain ATCC 25618 / H37Rv)) (P9WIL5 whole entry, looked up): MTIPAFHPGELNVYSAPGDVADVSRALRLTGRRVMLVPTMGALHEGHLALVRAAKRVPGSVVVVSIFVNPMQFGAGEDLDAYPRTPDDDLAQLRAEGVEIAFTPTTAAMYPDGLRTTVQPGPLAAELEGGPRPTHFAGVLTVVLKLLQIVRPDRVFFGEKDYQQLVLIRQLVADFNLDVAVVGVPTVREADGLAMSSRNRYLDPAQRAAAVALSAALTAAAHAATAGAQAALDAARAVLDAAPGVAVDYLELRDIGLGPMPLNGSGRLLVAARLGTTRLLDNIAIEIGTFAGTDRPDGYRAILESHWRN
row,Structure (SMILES),inhibition
1,CC(C)(CSc1nncn1N)NS(=O)(=O)c1ccc(Cl)cc1,0%
2,CC(=O)c1ccc(NC(=O)CSc2nnc(-c3ccoc3C)n2Cc2ccccc2)cc1,0%
3,O=C(CN1CCN(c2ncc(C(F)(F)F)cc2Cl)CC1)Nc1ccc2c(c1)OCO2,0%
4,CCC(=O)N(Cc1ccco1)c1nc(-c2cc(OC)ccc2OC)cs1,0%
5,O=C(Cn1c(=O)[nH]c2ccsc2c1=O)NC1CCCCCC1,7%
6,CC(C)Nc1ncnc2c1cnn2-c1ccccc1,0%
7,CCCCOc1ccc(-c2ncc(Cl)cn2)cc1,0%
8,Cc1cccc(-n2nc3c(c2NC(=O)CCC2CCCCC2)CS(=O)C3)c1C (centres undefined),3%
9,CC1CCCN(C(=O)C23CCC(C)(C(=O)C2)C3(C)C)C1 (centres undefined),0%
10,COc1cc(NS(=O)(=O)c2cccc3nsnc23)c(C(=O)O)cc1OC,0%
11,Cn1cccc1C(=O)NC(=O)CSc1nnc(C2CC2)n1-c1ccccc1,0%
12,CCOC(=O)C1=C(C)N=C2SC(C)C(=O)N2C1c1cccc(F)c1 (centres undefined),0%
13,COc1ccc(-n2nc(C(=O)NCC(=O)NCC3CCCO3)c3ccccc3c2=O)cc1 (centres undefined),0%
14,CCOC(=O)C1=C(C)NC(C)=C(C(=O)OC)C1c1cccc(Cl)c1Cl (centres undefined),4%
15,Clc1ccc(Cl)c(-c2nn3c(COc4ccccc4)nnc3s2)c1,4%
16,CCOC(=O)Cn1c(N2CCOCC2)nc2c1c(=O)[nH]c(=O)n2C,5%
17,CCOC(=O)C1=C(C)Nc2nnnn2C1c1c[nH]c2ccccc12 (centres undefined),3%
18,Cc1cc(C(C)(C)C)cc(C)c1CC1=NCCN1,0%
19,O=C(CSc1nnc(COc2ccc(Cl)cc2)o1)N1CCN(c2ccccc2)CC1,0%
20,CCC(=O)O[C@@H]1CC(=O)O[C@H](C)CC=CC=C[C@@H](O)[C@H](C)C[C@H](CC=O)[C@H](O[C@H]2O[C@H](C)[C@@H](O[C@H]3C[C@@](C)(O)[C@@H](OC(=O)CC)[C@H](C)O3)[C@H](N(C)C)[C@H]2O)[C@H]1OC,4%

row,Structure (SMILES),inhibition
1,CCCCc1ccc(NC(=O)COCC)cc1,0%
2,CC1CN(c2nc3ccccc3nc2C(C#N)C(=O)NCc2ccc3c(c2)OCO3)CC(C)O1 (centres undefined),0%
3,O=C(NCC(c1cccnc1)N1CCN(c2ccc(F)cc2)CC1)c1ccc(F)cc1 (centres undefined),4%
4,Cn1cnc(S(=O)(=O)NCc2cccs2)c1,0%
5,CCc1noc(C)c1C(=O)NCCc1ccc(OC)c(OC)c1,3%
6,COc1ccc(C/C(N)=N/n2cnnc2)cc1Cl,0%
7,O=C(NCCN1CCOCC1)NC1(C(F)(F)F)Oc2ccc(Cl)cc2O1 (centres undefined),0%
8,CCOC(=O)c1sc2nc(N3CCCC3)c3c(c2c1N)CC(C)(C)OC3,0%
9,Cc1ccc(NC(=O)C2CCCNC2=O)nc1 (centres undefined),0%
10,O=c1[nH]c(Nc2ccccc2)cc2ccccc12,0%
11,Cc1oc(C(=O)O)cc1CSCc1cc(C(=O)O)c(C)o1,2%
12,CCOC(=O)c1ccc(COC(=O)CCc2nc3ccccc3[nH]c2=O)o1,0%
13,COC(=O)Cc1c(C)c2ccc(OCC(=O)N3CCOCC3)cc2oc1=O,0%
14,Cc1cccc(-c2cc3nc4c(c(N5CCC6(CC5)OCCO6)n3n2)CCCC4)c1,4%
15,CCc1nnc2n1N=C(c1ccc(-c3ccc(Cl)cc3Cl)o1)CS2,3%
16,CCCn1c(SCC(=O)Nc2ccccc2C(=O)OC)nc2c1c(=O)n(C)c(=O)n2C,3%
17,CCOc1cc(NC(=O)c2ccco2)c(OCC)cc1NC(=O)COc1ccccc1C,0%
18,COc1cccc(NC(=O)Nc2cccs2)c1,0%
19,Clc1ccc(SCCn2ccnc2)cc1,0%
